Screening results deposited in PubChem by National Center for Advancing Translational Sciences (NCATS).
KCNH2 3.1 inh = KCNH2 3.1 (human) potassium channel inhibition; U2OS KCNH2 3.1, thallium flux FluxOr; hits give low values; activity change, % (tested at about 1.8 µM); hit rate 0.95% among 340,000;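 active means maximum activity change below -70%; inconclusive means maximum activity change from -70% to -50%; inactive means maximum activity change above -50%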;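 further: thallium influx rate constant from kinetic fluorescence after stimulation buffer; on the % scale 0 is the no-effect control and ±100 the full control effect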
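Thallium flux via FluxOr fluorescence (Red40 quencher, 45 min loading) in U2OS cells virally expressing the KCNH2 3.1 isoform (1.77 x 10^8 /mL virus, overnight at 37 C). Rate constants from 2-min kinetic reads post-stimulation, normalised to positive and negative controls.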
Glioma ERSR ind = inducers of ER stress response in human glioma cells; U87-MG GRP78 promoter luciferase reporter, 16 h; Potency, µM, for the others: at the top dose activation, usual class: activators; hit rate 0.02% among 420,000; active means well fitted activation curve with a large enough effect; inconclusive means small, poorly fitted or top-dose-only effect; inactive means no such curve, though single readings can be large or run the other way; further: potency means the concentration at half of the fitted maximal effect; series mostly up to about 76 µM; % of control where 0% means no effect; nearly all actives have a fitted effect of over 35% in size
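ERSR induction read as luciferase luminescence (Bright-Glo, 10 min at room temperature) in stably transfected human U87-MG glioma cells exposed to compounds for 16 h, using GRP78 as sensor.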
gsp ag = gsp mutant agonism; gsp mutant cells, cAMP HTRF, 30 min; Potency, µM (doses to about 76.9 µM), without a hit: top-dose activation (cAMP increase), usual class: activators; hit rate 0.13% among 340,000; AID 624287; active means well fitted activation curve with a large enough effect; inconclusive means small, poorly fitted or top-dose-only effect, or another doubt; inactive means no such curve, though single readings can be large or run the other way; cell line not stated here;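 further: phosphodiesterase inhibitor Ro 20-1724 added with compounds to block cAMP breakdown; potency means the concentration at half of the fitted maximal effect; nearly all actives have a fitted effect of over 60% in size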
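Cells in DMEM/10% FBS with G418 were pretreated with compounds in DMSO plus […] (300 uM stock) for 30 min at 37C. cAMP was measured by HTRF (cAMP-d2 plus anti-cAMP antibody-K) after 30 min at room temperature.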
hERG WT inh = inhibitors of human wildtype KCNH2 potassium channel. U2OS, BacMam KCNH2, thallium flux FluxOr; hits give low values. Q12809. AID 720551. hit rate 0.37% among 340,000. activity change, % at 1.84 µM;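 active means maximum activity change below -70%; inconclusive means maximum activity change between -70% and -50%; inactive means maximum activity change above -50%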; further: on the % scale 0 is the no-effect control and ±100 the full control effect
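U2OS cells transduced with wild-type KCNH2 virus are loaded with FluxOr dye for 45 min, and thallium flux is measured in kinetic reads before and after stimulation buffer. Rate constants are normalized to DMSO controls.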
gsp antag = antagonists of gsp mutant (McCune-Albright syndrome). Potency, µM (series often up to 76.9 µM), inactives show at the top dose activity change, negative = inhibition, actives largely listed as inhibitors. hit rate 0.4% among 340,000. gsp-mutant cells, cAMP HTRF, 30 min; calls by dose curve; cell line not stated here;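 further: intracellular cAMP measured with PDE inhibitor Ro 20-1724 present during compound exposure; potency means the concentration at half of the fitted maximal effect; on the % scale 0 is the no-effect control and ±100 the full control effect; nearly all actives have a fitted effect of over 65% in size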
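Cells in G418 medium, seeded 16-24 h, 37C; buffer exchange to DPBS + 1 mM CaCl2, 0.5 mM MgCl2, 0.05% BSA; cpds in DMSO + […] (300 uM stock), 30 min 37C; HTRF cAMP detection.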
Akt phos inh = blocks phosphorylation of Akt. Neuro2A IGF-stimulated pAkt S473 HTRF, 20 min; hits give low values. activity change, % for hits at 50 µM. hit rate 0.32% among 360,000. AID 651550; in the data active means activity change below about -80%; inconclusive means mostly about -51% to -80%; further: on the % scale 0 is the no-effect control and ±100 the full control effect
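Neuro2A cells (4,500/well, DMEM with 0.5% FBS) were treated with compound at a single 50 µM final concentration, stimulated with 6 nM IGF for 20 min at 37 °C, and lysed. Phospho-Akt Ser473 was read by HTRF as 665/615 ratio ×10^4.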
Active calls of the source: *; i = inactive; u = inconclusive; x = not tested or not shown; [ ] = remark or other dose. Sampled rows, rich in hits. Any-hit rate of the full collection: about 1.6%.

SMILES	KCNH2 3.1 inh	Glioma ERSR ind	gsp ag	hERG WT inh	gsp antag	Akt phos inh
CC1(C)C2CCC1(CS(=O)(=O)N1CCOCC1)C(=O)C2 (stereo not given)	-70*	-4%	-9%	7	7%	i
COc1ccc(CN2CC[C@H]3C=CCc4cccc(c43)C2)cc1	-85*	-2%	x	1	3%	i
COc1ccc(-c2csc(N3CCN(C(=O)c4ccccc4)CC3)n2)cc1	3	1%	-32%	2	35µM*	i
Cc1sc2ncn(CC(=O)NCC(=O)N(C)Cc3ccccc3)c(=O)c2c1C	-5	-3%	11µM*	4	8%	i
CCCC(=O)Nc1cccc(NC(=O)c2ccc3c(c2)OCO3)c1	0	0%	19%	1	-20%	-115%*
Cc1ncc2c(c1CNC(=O)CN1CCCCC1)CCN(C(=O)c1ccc(F)cc1Cl)C2	x	-6%	x	x	x	x
O=C(NCCCn1ccnc1)c1cn(-c2ccccc2)nc1-c1ccc(F)cc1	-11	0%	-5%	34	1%	i
CCCCSc1nc2c([nH]1)c(=S)n(C)c(=O)n2C	8	-3%	18%	-36	2%	i
CO[C@H]1/C=C\O[C@@]2(C)Oc3c(C)c(O)c4c(O)c(c(C=NN5CCN(C6CCCC6)CC5)c(O)c4c3C2=O)NC(=O)C(C)=CC=C[C@H](C)[C@H](O)[C@@H](C)[C@@H](O)[C@@H](C)[C@H](OC(C)=O)[C@H]1C	x	-2%	x	x	x	x
Cc1cccc(C(=O)NCc2nc(-c3ccccc3NC(=O)C3CCCO3)oc2C)c1 (stereo not given)	x	-4%	x	x	x	x
CCCc1nc2cccnc2n1C1CCN(C(=O)Cn2nccc2C)CC1	x	-1%	x	x	x	x
CCOC(=O)c1cc(CC)sc1/N=C/C1C(=O)CC(C)(C)CC1=O	-75*	-3%	-13%[15.4 µM]	-25	38%	i
c1cncc(CNC2CCCc3ccccc32)c1 (stereo not given)	-99*	-3%	7%	-18	5%	i
Cc1nc(NCC(=O)c2c[nH]c3ccccc23)sc1C	x	1%	x	x	x	x
CC(C)CCN1C(=O)c2ccc(C(=O)Nc3ccc(Br)cc3C(=O)O)cc2C1=O	11	2%	5%	1	35µM*	i
Cc1ccccc1OCC(O)CN1CCC(C)CC1 (stereo not given)	-80*	-4%	-14%[15.4 µM]	11	9%	i
CCS(=O)(=O)Nc1cc(C(=O)N2CCCN(C=O)CC2)c2c(c1)nc(-c1ccccc1)n2C	x	-3%	x	x	x	x
CC1(C)Cc2c(sc(NC(=O)COc3ccc(Cl)cc3)c2C(N)=O)C(C)(C)N1	-73*	3%	-6%	16	2%	i
Cc1cccc(-n2c(N)c(-c3nc4ccccc4n3C)c3nc4ccccc4nc32)c1	-96*	-1%	13%	-134*	u	i
COc1cc(C(=O)Nc2sc(C(=O)N3CCOCC3)c(C)c2C#N)cc(OC)c1OC	16	-1%	0%	4	18%	-107%*
O=C(NCCCl)c1ccc(OCc2ccccc2)cc1Cl	-113*	3%	-26%	-3	14%	i
O=C(Nc1ccccc1)Nc1cccc(Cl)c1	-3	0%	-4%	-6	32µM*	i
Cc1ccc(SC[C@H](c2ccccc2)N2CCN(C)CCC2=O)cc1	x	8%	x	x	2%	i
CCOC(=O)C(=O)Nc1sc(C(=O)N2CCOCC2)c(C)c1C#N	-14	-2%	-19%[15.4 µM]	4	5%	i
COc1ccc(-n2c(=S)[nH]c3cc(C(=O)NCc4ccc(F)cc4)ccc3c2=O)c(OC)c1	6	-5%	7%[15.4 µM]	-3	25µM*	i
SMILES	KCNH2 3.1 inh	Glioma ERSR ind	gsp ag	hERG WT inh	gsp antag	Akt phos inh
CCc1ccc2nc(N(CCCN(C)C)C(=O)c3ccc(C(=O)c4ccccc4)cc3)sc2c1	-89*	-11%	1%	0	9%	i
COc1cc(=O)n2c(c1C(=O)NCc1nonc1C)CCN(C(=O)c1cccc(C)c1C)CC2	x	1%	x	x	x	x
CCOc1ccc(-n2ccnc(SCC(=O)NCc3cccc(OC)c3)c2=O)cc1	-8	-1%	10µM*	-4	3%	i
CCn1c(=O)c2c(nc3n2CCCN3CCc2ccc(OC)c(OC)c2)n(C)c1=O	-72*	-5%	-10%[15.4 µM]	1	0%	i
CCN(Cc1ccc(OC)c(COC)c1)CC1CCCN(CCc2cccc(F)c2)C1 (stereo not given)	-72*	-5%	-3%	50	-17%	i
Cc1cc(/C=C/c2ccnc3ccccc23)ccc1N(C)C	x	0%	x	x	x	x
COc1cc(=O)n2c(c1C(=O)NC(C)c1ccco1)CCN(CC=C(C)C)CC2 (stereo not given)	x	-6%	x	x	x	x
